We go through 19 compounds from PubChem BioAssay.

A number with no mark means an inactive call. For some assays here: Potency and affinity values are given separately. The source made the active and inactive calls. Unless noted, how the calls were made is not given here.

A short description of test [1]: antimalarial activity against Dd2 strain (AID 2302;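 active means growth inhibition above 50% at the single 2 µM test dose, taken to imply half-maximal potency below 2 µM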;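 further: 0% = DMSO untreated growth and 100% = chloroquine plus artemisinin killed control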). The following applies: P. falciparum Dd2 in RBCs, LDH growth readout, 72 h; at 2 µM; stronger effect = higher value.
The nature of test [2]: human hepatoma cell viability loss – ATP luminescence, cytotoxicity control for P. falciparum antimalarial project, primary screen (AID 2303;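 active means inhibition above 50%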;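 further: 0% = DMSO wells and 100% = digitonin-killed cells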). To be noted: HepG2 viability, 24-48 h, at 10 µM, stronger effect = higher value.
Test [3] deals with L-lactate dehydrogenase (Plasmodium falciparum (isolate CDC / Honduras)) (UniProt Q27743). Nature of the test: PfLDH activity inhibition – cell lysate, 3D7 strain, counter-screen for P. falciparum growth inhibition project (AID 2304).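 Further: 0% = vehicle and 100% = reference inhibitor.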 To be noted: P. falciparum 3D7 crude extract, LDH APAD/NBT absorbance; at 2 µM; stronger effect = higher value. (In general: The purpose of a counterscreen is to sort out artefacts and off-target activity.)

A short description of test [4]: inhibition of 3D7 malaria parasite growth – strain 3D7 (AID 2306).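 Further: 0% = DMSO wells and 100% = chloroquine plus artemisinin control wells.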 To be noted: P. falciparum 3D7 erythrocytic growth, LDH absorbance, 72 h; at 2 µM; stronger effect = higher value.
Test [5] addresses Calcium-dependent protein kinase 1 (Plasmodium falciparum (isolate 3D7)) (UniProt P62344). Nature of the test: PfCDPK1 kinase inhibitors, biochemical, TCAMS library (AID 1159585; cut-off not given, nearly all actives have IC50 up to about 0.98 µM;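 further: inhibitors leave more ATP so luminescence rises with inhibition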). To be noted: recombinant PfCDPK1, Kinase-Glo ATP depletion luminescence.
Test [6] has as its target Plasmodium falciparum protein kinase 6 (PK6, PF3D7_1337100) (UniProt Q8IDW1). Nature of the test: PfPK6 kinase inhibitors, biochemical, TCAMS library (AID 1159586). To be noted: recombinant PfPK6, Kinase-Glo ATP depletion luminescence. In general terms: In Kinase-Glo more light means more ATP remaining.
Test [7] addresses Protein kinase 7 (PK7), Plasmodium falciparum 3D7 (PF3D7_0213400) (UniProt Q7YTF7). Nature of the test: inhibition of Plasmodium PK7 catalytic activity – biochemical, TCAMS antimalarial set, Kinase-Glo luminescence (AID 1159587). To be noted: recombinant PfPK7, Kinase-Glo ATP depletion luminescence.
Test [8] addresses Calcium-dependent protein kinase 4 (Plasmodium falciparum (isolate 3D7)) (UniProt Q8IBS5). Nature of the test: PfCDPK4 kinase inhibitors, biochemical, TCAMS library (AID 1159588; cut-off not given, nearly all actives have IC50 up to about 0.91 µM). The following applies: recombinant PfCDPK4, Kinase-Glo ATP depletion luminescence.

Chain of Protein kinase 7 (PK7), Plasmodium falciparum 3D7 (PF3D7_0213400) (Q7YTF7 1-343): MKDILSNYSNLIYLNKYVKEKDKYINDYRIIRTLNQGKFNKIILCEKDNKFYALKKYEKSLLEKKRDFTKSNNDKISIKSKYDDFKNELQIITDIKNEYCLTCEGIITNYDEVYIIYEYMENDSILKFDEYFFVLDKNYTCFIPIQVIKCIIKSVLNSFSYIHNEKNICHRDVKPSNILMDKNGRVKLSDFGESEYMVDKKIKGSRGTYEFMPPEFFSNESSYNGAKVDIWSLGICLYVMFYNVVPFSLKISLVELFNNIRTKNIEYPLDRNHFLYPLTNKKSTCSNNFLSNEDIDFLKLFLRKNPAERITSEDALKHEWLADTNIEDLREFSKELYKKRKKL
Chain of Calcium-dependent protein kinase 4 (Plasmodium falciparum (isolate 3D7)) (Q8IBS5 whole entry, looked up): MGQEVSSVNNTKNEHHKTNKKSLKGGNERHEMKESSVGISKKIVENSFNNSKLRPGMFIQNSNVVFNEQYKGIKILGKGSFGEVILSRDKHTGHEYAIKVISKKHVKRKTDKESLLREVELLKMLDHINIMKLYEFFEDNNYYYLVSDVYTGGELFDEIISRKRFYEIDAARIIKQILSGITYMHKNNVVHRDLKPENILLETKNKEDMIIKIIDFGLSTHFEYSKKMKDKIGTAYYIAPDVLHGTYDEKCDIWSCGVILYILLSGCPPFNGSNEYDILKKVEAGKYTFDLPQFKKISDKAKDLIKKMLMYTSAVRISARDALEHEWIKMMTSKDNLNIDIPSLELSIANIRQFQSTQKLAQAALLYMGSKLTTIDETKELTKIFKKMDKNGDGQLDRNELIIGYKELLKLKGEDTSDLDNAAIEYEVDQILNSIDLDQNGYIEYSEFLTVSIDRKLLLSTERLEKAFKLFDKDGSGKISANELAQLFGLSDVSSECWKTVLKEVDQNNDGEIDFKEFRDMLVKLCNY
Chain of Calcium-dependent protein kinase 1 (Plasmodium falciparum (isolate 3D7)) (P62344 whole entry, looked up): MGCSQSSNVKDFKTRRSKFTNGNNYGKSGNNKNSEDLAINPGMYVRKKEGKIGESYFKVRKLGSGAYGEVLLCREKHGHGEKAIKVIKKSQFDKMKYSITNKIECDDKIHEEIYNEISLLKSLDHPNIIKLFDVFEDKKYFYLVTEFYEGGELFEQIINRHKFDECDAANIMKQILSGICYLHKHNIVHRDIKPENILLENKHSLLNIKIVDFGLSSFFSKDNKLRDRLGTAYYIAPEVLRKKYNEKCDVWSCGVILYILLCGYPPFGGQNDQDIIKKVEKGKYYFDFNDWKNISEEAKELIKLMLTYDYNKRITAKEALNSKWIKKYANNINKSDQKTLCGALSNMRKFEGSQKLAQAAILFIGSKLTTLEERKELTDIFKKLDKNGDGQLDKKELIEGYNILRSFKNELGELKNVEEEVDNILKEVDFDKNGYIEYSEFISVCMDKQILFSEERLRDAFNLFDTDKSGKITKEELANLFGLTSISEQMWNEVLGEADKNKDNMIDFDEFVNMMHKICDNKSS
Chain of Plasmodium falciparum protein kinase 6 (PK6, PF3D7_1337100) (Q8IDW1 1-305): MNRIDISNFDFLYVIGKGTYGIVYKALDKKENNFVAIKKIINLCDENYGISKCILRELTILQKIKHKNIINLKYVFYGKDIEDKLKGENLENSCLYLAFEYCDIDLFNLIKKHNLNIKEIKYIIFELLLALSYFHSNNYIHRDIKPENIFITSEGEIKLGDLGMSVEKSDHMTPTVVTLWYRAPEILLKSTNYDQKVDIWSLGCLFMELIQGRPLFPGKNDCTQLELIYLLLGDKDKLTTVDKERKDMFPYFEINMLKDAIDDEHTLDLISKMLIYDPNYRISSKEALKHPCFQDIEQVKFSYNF
Chain of L-lactate dehydrogenase (Plasmodium falciparum (isolate CDC / Honduras)) (Q27743 whole entry, looked up): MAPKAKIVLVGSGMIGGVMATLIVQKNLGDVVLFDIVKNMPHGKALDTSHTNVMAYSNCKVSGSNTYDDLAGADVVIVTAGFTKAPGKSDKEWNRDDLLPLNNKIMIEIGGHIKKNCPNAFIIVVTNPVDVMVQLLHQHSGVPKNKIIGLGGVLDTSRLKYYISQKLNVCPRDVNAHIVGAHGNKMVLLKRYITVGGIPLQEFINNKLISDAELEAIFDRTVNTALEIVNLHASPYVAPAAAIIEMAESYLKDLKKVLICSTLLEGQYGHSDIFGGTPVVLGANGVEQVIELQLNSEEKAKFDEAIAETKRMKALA

Usually inhibition stands for the relative decrease from the control value, in per cent. In the case of `Cc1cccc2[nH]c(-c3ccc(-c4cccc(CN5CCN(CC6CCCN(C)C6)CC5)c4)s3)nc12` (configuration not stated), the growth inhibition in test [1] is 99% (active); in test [4], 100% (active). For the same compound, the inhibition is 47% in test [2] and 4% in test [3]. The result in test [5], in test [6], in test [7] and in test [8] was inactive.
As for `CN(C)CCN1CCN(Cc2ccc(-c3cccc(-c4nc5ccccc5[nH]4)c3)cc2)CC1`, the growth inhibition in test [1] was 100% (active); in test [4], 102% (active). Moreover, the inhibition in test [2] is 25%; in test [3] it was -7%. Further, the result in test [5], in test [6], in test [7] and in test [8] was inactive.
Take `O=C(Nc1cccc(-c2cccc(-c3nc4ccccc4[nH]3)c2)c1)c1csnn1`: the growth inhibition was 27% in test [1] and 90% (active) in test [4]. The results for the inhibition in test [2] and in test [3] were 31% and 5%, respectively. Also, the result in test [5], in test [6], in test [7] and in test [8] was inactive.
For `CCCCCOc1ccc(N2C(N)=NC(N)=NC2(C)C)cc1`, the growth inhibition in test [1] was -4%; in test [4], 97% (active). Besides, the inhibition is 24% in test [2] and -4% in test [3]. For the same compound, the result in test [5], in test [6], in test [7] and in test [8] was inactive.
In the case of `COc1ccc2nccc([C@@H](O)CN3CCC(NC(=O)C(c4cccs4)N4CCN(c5ccc(F)cc5)CC4)CC3)c2c1` (some centres not stated), the growth inhibition in test [1] was 45%; in test [4] it was 97% (active). Besides, the inhibition in test [2] is 9%; in test [3], 3%. The outcome in test [5], in test [6], in test [7] and in test [8] was inactive.
`CCOc1ccc2ccccc2c1C(=O)Nc1cc(C)nn1-c1nc(C)cc(=O)[nH]1`: the figures for the growth inhibition in test [1] and in test [4] were 86% (active) and 93% (active), respectively. Also, the inhibition was 28% in test [2] and -1% in test [3]. The result in test [5], in test [6], in test [7] and in test [8] was inactive.
For the compound `CCN(CC)CCN(Cc1ccc(-c2ccc(C(F)(F)F)cc2)cc1)C(=O)c1ccc(-c2ccc(C#N)cc2)cc1`, the figures for the growth inhibition in test [1] and in test [4] were 31% and 89% (active), respectively. In addition, the inhibition is 38% in test [2] and -5% in test [3]. For the same compound, the outcome in test [5], in test [6], in test [7] and in test [8] was inactive.
On to `Oc1ccc(CN2CCC(NCc3cccc(C(F)(F)F)c3)CC2)cc1`, for which the values for the growth inhibition in test [1] and in test [4] were 64% (active) and 101% (active), respectively. The inhibition is 10% in test [2] and 5% in test [3]. The outcome in test [5], in test [6], in test [7] and in test [8] was inactive.
For the compound `COc1ccccc1-c1csc(C(=O)NCC2CCN(Cc3ccc(C(C)(C)C)cc3)C2)c1` (configuration not stated), the values for the growth inhibition in test [1] and in test [4] were 11% and 93% (active), respectively. Further, the inhibition is 29% in test [2] and 0% in test [3]. The outcome in test [5], in test [6], in test [7] and in test [8] was inactive.
For the compound `COc1ccc2nccc([C@@H](O)CN3CCC(NCc4cc5cccc(OCc6ccccc6)c5[nH]4)CC3)c2c1`, the results for the growth inhibition in test [1] and in test [4] were 40% and 101% (active), respectively. Also, the results for the inhibition in test [2] and in test [3] were 13% and 1%, respectively. Besides, the result in test [5], in test [6], in test [7] and in test [8] was inactive.
As to `O=C(c1ccco1)N1CCN(c2ccc([N+](=O)[O-])c(NC3CC3)c2)CC1`, the growth inhibition in test [1] is 99% (active); in test [4], 101% (active). In addition, the inhibition was -8% in test [2] and 0% in test [3]. The outcome in test [5], in test [6], in test [7] and in test [8] was inactive.
For `Cc1cccc2[nH]c(-c3cccc(-c4cccc(NC(=O)c5ccc(C(N)=O)cc5)c4)c3)nc12`, the growth inhibition in test [1] was 34%; in test [4] it was 101% (active). Moreover, the inhibition is 25% in test [2] and 0% in test [3]. For the same compound, the outcome in test [5], in test [6], in test [7] and in test [8] was inactive.
Regarding `Cc1c(F)cc(C(=O)NC2CC2)cc1-c1ccc2c(cnn2S(=O)(=O)c2ccc(F)c(F)c2)c1`, the growth inhibition is 76% (active) in test [1] and 91% (active) in test [4]. For the same compound, the inhibition was 49% in test [2] and -2% in test [3]. Also, the outcome in test [5], in test [6], in test [7] and in test [8] was inactive.
Regarding `O=C(/C=C/c1ccc(Cl)c(Cl)c1)NCCCCCN1CCCN(C(=O)Nc2cc(F)cc(F)c2)CC1`, the growth inhibition was 1% in test [1] and 94% (active) in test [4]. In addition, the inhibition is 4% in test [2] and 0% in test [3]. The outcome in test [5], in test [6], in test [7] and in test [8] was inactive.
Turning to `O=C(Nc1ccc(-c2nc3ccc(NC(=O)c4ccc(Br)cc4)cc3[nH]2)cc1)c1ccc(Br)cc1`, the values for the growth inhibition in test [1] and in test [4] were 4% and 98% (active), respectively. In addition, the results for the inhibition in test [2] and in test [3] were 40% and 3%, respectively. Moreover, the result in test [5], in test [6], in test [7] and in test [8] was inactive.
Turning to `CC(C)(C)c1ccc2nc(-c3ccc(C(=O)NCc4cccc(C(F)(F)F)c4)cc3)[nH]c2c1`, the growth inhibition in test [1] was 26%; in test [4], 98% (active). Further, the inhibition is 9% in test [2] and -1% in test [3]. The result in test [5], in test [6], in test [7] and in test [8] was inactive.
As to `Cc1nn(-c2ccccc2)c2c1C(c1ccc(C(C)C)cc1)N1C(=N2)N(Cc2ccccc2)c2ccccc21` (configuration not stated), the figures for the growth inhibition in test [1] and in test [4] were 37% and 95% (active), respectively. For the same compound, the inhibition in test [2] was 7%; in test [3] it was -7%. Also, the result in test [5], in test [6], in test [7] and in test [8] was inactive.
In the case of `Cc1cc(=O)[nH]c(-n2nc(C)cc2NC(=O)C2(c3ccc(Cl)cc3)CCCC2)n1`, the growth inhibition in test [1] is 97% (active); in test [4], 96% (active). Further, the inhibition was 30% in test [2] and 5% in test [3]. In addition, the outcome in test [5], in test [6], in test [7] and in test [8] was inactive.
Take `CC1(C)Cc2c(oc3ncn(CCn4cnc5oc6c(c5c4=N)CC(C)(C)SC6)c(=N)c23)CS1`: the growth inhibition is 93% (active) in test [1] and 98% (active) in test [4]. For the same compound, the inhibition is -11% in test [2] and 0% in test [3]. The result in test [5], in test [6], in test [7] and in test [8] was inactive.
